About 83,000 compounds went through this panel and 20% of them were active in at least one assay; those are over-represented in the sample as a whole.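 Method: cells in 96-well plates; compound added at one concentration; 48 h incubation; percent growth measured; values under 10 scored active.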 Unmarked numbers belong to inactive results. Calls of active or inactive are those of the source.
Columns and labels:
Experiment in all cases: NCI-60 one-dose screen, 48 h (100 = growth as untreated, 0 = no growth, -100 = all killed)
Settings in all cases: 10 µM unless noted
[1] = system: T-47D breast
[2] = system: BT-549 breast
[3] = system: MDA-MB-435 melanoma
[4] = system: SW-620 colon
[5] = system: MCF7 breast
[6] = system: HCT-116 colon
[7] = system: HCC-2998 colon
[8] = system: KM12 colon
[9] = system: MDA-MB-468 breast

Structure (SMILES) | growth [1] | growth [2] | growth [3] | growth [4] | growth [5] | growth [6] | growth [7] | growth [8] | growth [9]
O=C(Nc1nc2ccc([N+](=O)[O-])cc2s1)Nc1ccccc1F | -5.6% (active) | -13.8% (active) | 12.7% | 16.6% | -0.503% (active) | 3.1% (active) | 23.8% | 13.6% | -15.4% (active)
COc1ccc(C2=Nc3c(N)nc(N)nc3NC(c3ccc(Oc4nc(Nc5ccc(F)cc5)nc(N(C)C)n4)c(OC)c3)C2)cc1 (configuration not stated) | 70.3% | 66.2% | 81.9% | 76.6% | 38.8% | 44.2% | 80.1% | 74.9% | 8.9% (active)
O=C(CSc1nnc(-c2ccc(-c3nc4ccccc4[nH]3)cc2)o1)Nc1ccc(Cl)cc1 | 23.8% | -0.131% (active) | 18.4% | -50.5% (active) | 7.43% (active) | 7.32% (active) | 59.6% | 22.9% | 54.8%
N/C(=N\c1nc2ccccc2s1)NC(=O)Nc1ccccc1F | 31.1% | 30.2% | -18.1% (active) | 43% | 20.1% | 10.2% | 45.9% | 22.6% | -12.3% (active)
C=CCSc1nnc(-c2ccc(-c3nc4ccccc4[nH]3)cc2)o1 | 4.02% (active) | 83.5% | 79% | 101% | 72.6% | 74.9% | 97.9% | 82% | 69.3%
Cn1cc(-c2cc(N)n3nc(-c4c[nH]c5ccc(Cl)cc45)cc3n2)c2cccnc21 | -65.9% (active) | -77.1% (active) | -84.2% (active) | -72.8% (active) | -81.2% (active) | -90.7% (active) | -98.5% (active) | -70.2% (active) | -93.7% (active)
O=C(N/N=C/c1ccoc1)c1[nH]c2ccc(Br)cc2c1-c1ccccc1 | -74.7% (active) | -90.3% (active) | -96% (active) | -83.6% (active) | -70.3% (active) | -75.8% (active) | -100% (active) | -25.4% (active) | -88.5% (active)
Nc1nnc(-c2cncc(Br)c2)c(-c2c[nH]c3ccc(Cl)cc23)n1 | 34.4% | 95.7% | 35% | 82.8% | 75.1% | 73.7% | 88.8% | 74.5% | 59.4%
COc1sc(/C=N/NC(=O)c2[nH]c3ccc(Br)cc3c2-c2ccccc2)cc1Cl | 54.3% | -35.2% (active) | -10.1% (active) | -33.8% (active) | -26.6% (active) | -43.5% (active) | -30.8% (active) | -16.1% (active) | -6.37% (active)
O=c1[nH]c2ccccc2cc1COc1ccc(Nc2nccc(-c3ccc(Cl)cc3)n2)cc1 | 92.2% | 99.3% | 102% | 105% | 91.3% | 96.4% | 116% | 99.3% | 89.6%
Cn1cc(-c2cc(N)n3nc(-c4c[nH]c5ccccc45)cc3n2)c2cc(Br)ccc21 | -82.7% (active) | -58% (active) | -79% (active) | -84.3% (active) | -73.9% (active) | -77.7% (active) | -77% (active) | -79.3% (active) | -80.8% (active)
O=C(NNC(=S)NCCc1ccccc1)c1ccc(OCc2nc3ccc(Cl)cc3[nH]2)cc1 | 39.4% | 61.5% | 84.3% | 129% | 34.2% | 64.3% | 104% | 63% | 61.4%
O=C(NNC(=O)c1ccc(OCc2nc3ccc(Cl)cc3[nH]2)cc1)Nc1ccc(Cl)c(Cl)c1 | -1.89% (active) | 119% | 26.7% | 47% | 37.7% | 26.1% | 70.1% | 33.8% | -14.8% (active)

From PubChem BioAssay (NCI)
